Compound activity (PubChem)
NALP1 yeast inh: NALP1 inhibition | S. cerevisiae NALP1/ASC/caspase-1 growth, X-gal OD620, 72 h | inhibition, % at 10 µM | hit rate 0.61% among 280,000 | AID 2071; in the data active = inhibition mostly above about 24%, no sharp cut-off; inactive = mostly below about 32%
NLRP3 yeast inh: inhibitors of NALP3 inflammasome in yeast | Yeast reconstituted NLRP3/ASC/caspase-1, beta-gal luminescence, 24 h | inhibition, % at 10 µM | hit rate 0.39% among 330,000 | AID 2825;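 active = inhibition of 50% or more; inactive = inhibition below 50%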;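 also: plate controls were induced DMSO wells for no effect and uninduced yeast grown without galactose for full effect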
PolyA inhibitor: inhibitors of polyadenylation in S. cerevisiae; hit rate 0.02% among 300,000; S. cerevisiae SKY197-pL101 polyadenylation reporter, beta-gal luminescence; efflux-impaired pdr1/pdr3 knockout yeast; score 100 = 6 SD above DMSO; activity score, % at 12 µM;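 active = lowest replicate activity score at least 50, where 100 means six control SD above control mean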;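 also: yeast exposed to compound for 9 h at 30 °C; higher score means more reporter readthrough which indicates perturbed polyadenylation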
SUMO Mot1 rescue: SUMOylation pathway inhibition by Mot1-301 growth rescue; S. cerevisiae Mot1-301 growth rescue, ATP luminescence, 38.5C; percent above DMSO median, 100 means doubled; growth rescue, % at 18.8 µM; hit rate 1% among 320,000;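 active = every valid replicate shows activation above 250% relative to neutral control wells; inactive = the rest, any valid replicate at or below 250%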;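 also: OY570 slx delta 5 strain wells were the positive control but not used for scaling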
NALP3 yeast conf: NALP3 inhibition confirmation in yeast; shares compounds with NLRP3 yeast inh; AID 435006; hit rate 81% among 1,300; inhibition, % at 10 µM; yeast expressing human NALP3, luminescence; in the data active = inhibition above about 48%
Casp1-ASC yeast: active in yeast caspase-1-ASC counter-screen for NALP3 inhibitors; shares compounds with NLRP3 yeast inh; yeast expressing Caspase-1-ASC, luminescence counter screen; inhibition, % at 10 µM; hit rate 66% among 1,000; AID 488784
NALP3 retest: retest-confirmed inhibitor of NALP3 in yeast | shares compounds with NLRP3 yeast inh | yeast expressing human NALP3, luminescence read-out | inhibition, % at 10 µM | hit rate 53% among 1,000 | AID 488794
Starred values were filed as active, the others as inactive; i = inactive; ? = inconclusive; . = no result given. The list is not random: actives were taken first. Their share in the collection is about 1.8%. Rule as the data show it, unless noted: active = inhibition above about 50%; inactive = the rest.

SMILES | NALP1 yeast inh | NLRP3 yeast inh | PolyA inhibitor | SUMO Mot1 rescue | NALP3 yeast conf | Casp1-ASC yeast | NALP3 retest
NCCc1nnc(SCC(=O)c2ccc(Cl)cc2)o1 | 30.5 | 56.3* | -21.3 | -11.2 | 71.2* | . | .
COc1ccc(-c2ccc(SCC(=O)NCc3ccco3)nn2)cc1 | 3.2 | -111.9 | -38.4 | 821.4 | -0.7 | . | .
O=C(CCCc1ccccc1)NC1CCSC1=O (stereo unspecified) | 2.0 | 12.9 | 2.3 | 2.5 | . | . | .
O=C(Cn1cccn1)N1CCCC(N2CCN(c3cccc(C(F)(F)F)c3)CC2)C1 (stereo unspecified) | 9.6 | -0.2 | 6.8 | . | . | . | .
CC1=CC2=NC(=O)/C(=C\c3cccn3CCOc3cccc(C)c3)C(=N)N2O1 | 47.4 | 59.6* | -11.5 | 0.1 | 2.7 | . | .
CCCCc1ccc(-c2nc(N)n[nH]2)cc1 | 14.4 | 54.2* | -18.0 | 839.6* | 78.1* | 94.7* | 85.2*
CCc1cccc(NC(=O)CCS(=O)(=O)c2cc3c(cc2C)NC(=O)CO3)c1 | 6.1 | 4.9 | 13.9 | 15.6 | . | . | .
C=C(Cl)COc1ccc2c(CC)cc(=O)oc2c1 | 2.4 | 50.8* | . | 5.0 | 44.1 | 64.3* | 56.4*
Cc1ccc(NC(=O)Cc2ccsc2)cc1Cl | -55.8 | 54.1* | -5.7 | 35.2 | 67.9* | 43.4 | 38.4
CCOC(=O)N1CCC(NC(=O)c2cc(S(=O)(=O)N3CCCCC3)ccc2F)CC1 | -9.1 | -1.2 | -1.4 | 99.4 | . | . | .
COC(=O)c1sccc1NC(=O)COc1cccc(C)c1 | . | 54.3* | -16.1 | 17.6 | 57.7* | 31.4 | 30.1
CC(C(=O)Nc1ccc(O)cc1)c1cccc(C(=O)c2ccccc2)c1 (stereo unspecified) | 5.4 | 15.2 | 10.8 | -1.5 | . | . | .
O=C(CCNC(=O)c1ccc([N+](=O)[O-])cc1)NCCC1=CCCCC1 | . | 3.9 | 18.0 | -9.7 | . | . | .
CN(CC(=O)Nc1cccc(F)c1)C(=O)CNC(=O)Cc1cccc2ccccc12 | . | 26.6 | . | . | . | . | .
COc1ccc(-n2cc(-c3ccccc3)[nH]c2=S)c(OC)c1 | -9.5 | 15.6 | -11.5 | -23.7 | . | . | .
CC(=O)c1ccc(NC(=S)NCCCN2CCOCC2)cc1 | 4.4 | 16.7 | 9.7 | -1.6 | . | . | .
Cc1cc2ncn(S(=O)(=O)N3CCCCC3)c2cc1C | 27.4 | 68.6* | -15.4 | 3.7 | 60.5* | 73.8* | 68.0*
O=C(Nc1ccccc1)c1cc2ccccc2c(=O)s1 | 23.1 | 58.8* | -15.4 | -12.7 | 10.3 | . | .
Cc1cc2nc(N3C(=O)CNC3=S)sc2cc1C | 4.7 | 68.9* | -2.7 | -14.8 | 82.3* | . | .
COc1ccccc1NC(=O)Nc1ncccc1C | 25.8 | 60.4* | -5.7 | -3.7 | 71.3* | . | .
O=S(=O)(c1ccccc1)N1CCN(c2ncccn2)CC1 | 5.4 | 20.5 | 9.6 | 5.9 | . | . | .
CSc1nc2ccc(NS(=O)(=O)c3ccc(CNC(C)=O)cc3)cc2s1 | . | 12.3 | . | 0.5 | . | . | .
O=C1/C(=C\c2ccc3c(c2)OCO3)CCC/C1=C/c1ccc2c(c1)OCO2 | 2.3 | 50.0 | -18.7 | . | 48.8* | 28.1 | 23.1
COc1ccccc1NC(=O)C1=C(C)NC(=O)NC1c1ccccc1[N+](=O)[O-] (stereo unspecified) | 10.3 | 7.5 | 14.2 | -2.2 | . | . | .
Cc1ccc(S(=O)(=O)N(C)/N=C/c2ccc(N(C)C)cc2)cc1 | 23.2 | 51.0* | -10.9 | -13.6 | 54.1* | 18.9 | 27.4
SMILES | NALP1 yeast inh | NLRP3 yeast inh | PolyA inhibitor | SUMO Mot1 rescue | NALP3 yeast conf | Casp1-ASC yeast | NALP3 retest
Cn1c(N2CCOCC2)c(/C=N/OC(=O)c2ccc(F)cc2)c2ccccc21 | 3.6 | 65.2* | -43.1 | 85.6 | 84.5* | 61.2* | 55.6*
CC(C)C(OC(=O)CN1C(=O)COc2ccccc21)C(=O)NC1CCCCC1 (stereo unspecified) | 6.1 | 17.6 | -4.4 | 12.9 | . | . | .
COc1cc(NC(=O)c2noc3c2CCCC3)c(OC)cc1Cl | 8.3 | 8.6 | -19.0 | 32.5 | . | . | .
CC(=O)N1CCSc2ccc(S(=O)(=O)Nc3ccccc3C)cc21 | 15.4 | 8.7 | 1.0 | 30.7 | . | . | .
CCC(=O)NCc1c(Cl)cccc1-n1cccc1 | 9.1 | -2.1 | 8.8 | -1.5 | . | . | .
Cc1cc(NCCCN2CCOCC2)n2ncc(-c3ccccc3)c2n1 | 13.5 | 34.8 | 3.3 | 158.6 | . | . | .
O=C1C(=O)N(CCCN2CCOCC2)C(c2ccc(F)cc2)/C1=C(\O)c1ccc2c(c1)OCCO2 (stereo unspecified) | -7.0 | -5.2 | 9.4 | 0.1 | . | . | .
c1ccc(-c2ncc(-c3ccn[nH]3)s2)cc1 | -3.1 | 65.2* | -14.2 | -5.3 | 84.3* | 78.9* | 63.5*
COc1ccc(N(CC(=O)Nc2ccc(C(N)=O)cc2)S(=O)(=O)c2ccc(C)c([N+](=O)[O-])c2)cc1 | 0.0 | 10.8 | 11.9 | 9.7 | . | . | .
CNC(=S)N/N=C/c1cc(Br)cc(Br)c1O | 54.0* | 63.8* | -34.5 | 100.0 | 34.3 | . | .
CCc1ccc(NC(=O)CNC(=O)c2nn(-c3ccc(OC)cc3)c(=O)c3ccccc23)cc1 | 18.0 | 10.5 | 2.6 | 5.8 | . | . | .
O=C(Oc1cc(=O)oc2c1c(=O)n1c3c(cccc23)CC1)c1ccc(F)cc1 | 2.2 | 57.9* | 18.4 | 28.6 | 73.8* | . | .
COc1ccc(-c2[nH]ncc2CN(C)C(C)c2ccon2)cc1F (stereo unspecified) | 4.0 | 17.4 | 12.8 | 259.9 | . | . | .
CCN1CCN(Cc2ccc(NC(=O)c3ccc(C)c(NC(=O)c4nccnc4N)c3)cc2C(F)(F)F)CC1 | . | 16.4 | -14.0 | 10.0 | . | . | .
O=C(Oc1cc(=O)oc2c1c(=O)n1c3c(cccc23)CC1)c1ccccc1 | -3.5 | 64.3* | 33.7 | 47.8 | 76.5* | 56.3* | 62.6*
Cc1cccc(C)c1OCC(O)Cn1nnc2ccccc21 (stereo unspecified) | 7.7 | 21.7 | -4.2 | -3.7 | . | . | .
CCC1Nc2ncnc(N3CCN(c4ccccn4)CC3)c2N(Cc2ccc(Cl)cc2)C1=O (stereo unspecified) | . | 50.5* | -0.1 | -30.3 | 59.8* | 37.8 | 51.6*
Cn1nnnc1NCc1ccc(Cl)cc1 | 3.6 | 12.4 | 7.2 | . | . | . | .
Cc1cc(N(C)C)ccc1N=Nc1ccc(N)cc1 | . | 51.1* | -2.2 | 17.1 | 44.5 | 45.5 | 39.9
Cn1c2ccccc2c(=O)c2c(=O)n(C3CCCCC3)c(-c3cccs3)nc21 | 10.4 | 58.3* | -12.8 | -4.8 | 70.7* | 55.4* | 52.0*
Cc1onc(-c2ccccc2Cl)c1C(=O)N1C=CC(C(F)(F)F)=NCC1 | 58.0* | 50.4* | -9.5 | -13.8 | 65.5* | 44.7 | 53.0*
CC(CN1CCOCC1)OC(=O)c1ccc(Br)cc1 (stereo unspecified) | -7.8 | -6.9 | 1.3 | -4.9 | . | . | .
CCOC(=O)C1=CN2CCCC[C@@H]2CC1=O | . | 13.1 | . | 7.5 | . | . | .
CCC1CCCCN1C(=O)CSc1nnc(-c2ccc3c(c2)OCCO3)o1 (stereo unspecified) | -25.4 | 19.2 | -4.6 | i | . | . | .
COc1ccc(CCn2c(C3CCCCC3)nc3c(c(=O)c4ccccc4n3C)c2=O)cc1 | . | 67.2* | ? | 38.2 | 64.7* | 55.2* | 61.3*
N#C/C(=C/c1ccc(N2CCOCC2)o1)c1nc2ccccc2[nH]1 | -3.4 | 10.0 | . | 11.4 | . | . | .
O=C1CCCC(=O)N1c1ccc(F)cc1 | 6.7 | 1.7 | 8.2 | -7.9 | . | . | .
COC(=O)C(=Cc1ccccc1[N+](=O)[O-])C(=O)OC | 14.5 | 51.3* | -24.2 | 371.0 | 62.9* | 40.6 | 44.0
